# Screen size: about 100,000 compounds; about 770 (0.77%) were called active. This is one part of a sample in which actives are shown more often than they occur. No stated cut-off is given here; in the data, active means inhibition above about 50%; inactive means the rest.
# Biological target: Gag-Pol polyprotein (Human immunodeficiency virus type 1 group M subtype B (isolate HXB2)) (UniProt P04585)
# Assay: RNase H inhibition, HIV 1 Gag Pol polyprotein, FRET biochemical assay, screening (AID 372)
# Conditions: HIV-1 RT RNase H, FRET RNA/DNA substrate fluorescence; at 10 µM; active compounds read high
row,Structure (SMILES),inhibition
1,CC(=C\c1ccccc1)/C=C1/SC(=Nc2ccc(F)cc2)NC1=O,13% (inactive)
2,CCOC(=O)C(=Cc1ccc(OCc2ccc([N+](=O)[O-])cc2)c(OC)c1)C(=O)OCC,59% (active)
3,Cc1ccc(Cl)cc1NC(=O)CN(CCc1ccccc1)S(=O)(=O)c1ccccc1,16% (inactive)
4,O=C1C(=O)N(c2ccccc2)C(c2ccc([N+](=O)[O-])cc2)/C1=C(/O)c1ccccn1 (configuration not stated),0% (inactive)
5,CCN1CCN(CC(=O)N/N=C/c2ccccc2)CC1,8% (inactive)
6,COc1ccc(NC(=O)c2c(NC(=O)c3ccco3)sc3c2CCC3)cc1,15% (inactive)
7,Cc1c(Cl)c(=O)oc2cc(OCc3ccc(Cl)cc3)ccc12,3% (inactive)
8,COc1ccc(S(=O)(=O)N(Cc2ccccc2)c2ccccc2C(=O)NC(C)c2ccccc2)cc1 (configuration not stated),26% (inactive)
9,Cc1cc(OCC(=O)OC(C)C)c2c(-c3ccccc3)cc(=O)oc2c1,20% (inactive)
10,COC(=O)C(=C/C(C)=C/c1ccco1)C(=O)OC,1% (inactive)
11,O=C1C=CC(=NS(=O)(=O)c2ccc(F)cc2)C=C1,43% (inactive)
12,COC(=O)c1c(N)sc2c1CCc1ccccc1-2,9% (inactive)
13,O=C(NNC(=O)c1cccc(O)c1)c1ccc(Br)cc1,10% (inactive)
14,COc1ccc(C(=O)NC(CC(=O)O)c2ccccc2)cc1 (configuration not stated),0% (inactive)
15,COc1ccc(-n2nnnc2SCC(=O)Nc2c(C)cc(C)cc2C)cc1,12% (inactive)
16,O=C1NC(=S)NC(=O)C1=Cc1cc(Br)ccc1OCc1cccc2ccccc12,32% (inactive)
17,Cc1cccc(N2C(=O)NC(=O)/C(=C\c3ccc(Oc4ccc([N+](=O)[O-])cn4)cc3)C2=O)c1,13% (inactive)
18,COc1cc(C2CC(=O)NC(SCc3ccccc3)=C2C#N)ccc1O (configuration not stated),6% (inactive)
19,NC(=O)c1cnn2c1NC(c1ccco1)CC2C(F)(F)F (configuration not stated),0% (inactive)
20,CC1=C(C(=O)OCCOc2ccccc2)C(c2ccc(O)cc2)C2=C(CC(c3ccccc3)CC2=O)N1 (configuration not stated),9% (inactive)
21,CC1=NN(c2ccccc2)C(=O)C1C(c1cccc([N+](=O)[O-])c1)C1C(=O)N(c2ccccc2)N=C1C (configuration not stated),12% (inactive)
22,COc1cc([N+](=O)[O-])ccc1-c1ccc(C(=O)Nc2ccc(NC(C)=O)cc2)o1,26% (inactive)
23,CCCCNc1ccc2c3c(cc(=O)n2C)-c2ccccc2C(=O)c13,8% (inactive)
24,Cc1ccc(C)c(NCn2nnc3ccccc32)c1,10% (inactive)
25,CCc1ccc(OCCCCCCN2CCOCC2)cc1,8% (inactive)

row,Structure (SMILES),inhibition
1,COc1ccc(C(=O)Nc2ccc(Cc3ccc(NC(=O)c4ccc(OC)cc4)cc3)cc2)cc1,52% (active)
2,COC(=O)C1=C(C(=O)OC)SC2(S1)C(C(=O)OC)=C(C(=O)OC)SC1=C2c2ccccc2N(C)C1(C)C,11% (inactive)
3,O=C(CCN1C(=O)c2ccccc2C1=O)N1CCN(C/C=C/c2ccccc2)CC1,5% (inactive)
4,CCN(CC)C(=O)C(=O)N/N=C/c1ccco1,5% (inactive)
5,Cc1ccc(-c2n[nH]c(=S)n2/N=C/c2ccc(O)cc2O)cc1,8% (inactive)
6,COc1ccc(N2C(=O)/C(=C/c3cccn3-c3ccccc3)C(=O)NC2=S)cc1,54% (active)
7,CCOC(=O)c1c(NC(=O)c2ccc(S(=O)(=O)N3CCCCCC3)cc2)sc2c1CCC2,6% (inactive)
8,CCc1ccc(N2C(=O)/C(=C/c3ccc(I)o3)C(=O)NC2=S)cc1,97% (active)
9,Cc1cc2nc(-c3ccc(NC(=O)c4cccnc4)cc3O)oc2cc1C,12% (inactive)
10,N#C/C(=C\C=C\c1ccccc1[N+](=O)[O-])c1nc(-c2cc3cc([N+](=O)[O-])ccc3oc2=O)cs1,6% (inactive)
11,Cc1cc(C)cc(OCCNC(=O)c2ccccc2C)c1,5% (inactive)
12,Cc1ccccc1N1C(=O)C2C3c4ccccc4C(C)(c4ccccc43)C2C1=O (configuration not stated),0% (inactive)
13,O=C(N/N=C/c1ccc(-c2ccc(Cl)cc2Cl)o1)c1ccccc1,15% (inactive)
14,COc1ccccc1/C=N/NC(=O)C(C)Sc1nc(C)cc(C)n1 (configuration not stated),14% (inactive)
15,Cc1ccc(-c2n[nH]c(=S)n2/N=C/c2cc(Br)ccc2O)cc1,15% (inactive)
16,CC(=O)N1CCN(c2ccc(NC(=O)c3ccc(-c4ccccc4)cc3)cc2)CC1,5% (inactive)
17,c1cc2ccc3ccc(CN4CCOCC4)c4ccc(c1)c2c34,0% (inactive)
18,COc1ccc(OCC(=O)N=Nc2c(O)n(C)c3c(C)cccc23)c(Br)c1,4% (inactive)
19,COc1cc(/C=C2\SC(=S)N(Nc3ccccc3)C2=O)ccc1O,37% (inactive)
20,Cc1oc2c(C)c(O)ccc2c(=O)c1-c1ccccc1Cl,12% (inactive)
21,CC1CC(N(c2ccccc2)S(=O)(=O)c2ccc(Cl)cc2)c2ccccc2N1 (configuration not stated),60% (active)
22,COc1cccc(/C=C2/SC(=S)N(CCC(=O)Nc3nnc(C)s3)C2=O)c1,7% (inactive)
23,O=C(COc1ccc(Cl)cc1)Nc1ccc2oc(-c3ccc(Cl)cc3)nc2c1,54% (active)
24,Cc1ccc(S(=O)(=O)N(c2ccc(Br)cc2F)S(=O)(=O)c2ccc(C)cc2)cc1,16% (inactive)
25,COc1ccc(C2CC(=O)C3=C(C2)Nc2ccccc2NC3c2c(F)cccc2Cl)cc1 (configuration not stated),24% (inactive)

row,Structure (SMILES),inhibition
1,COc1ccc(Cc2noc(-c3ccccc3Cl)n2)cc1OC,23% (inactive)
2,CCc1ccc(/C=C2\SC(=O)NC2=O)cc1,4% (inactive)
3,CCOC(=O)C1=C(C)N=c2s/c(=C\c3ccccc3O)c(=O)n2C1c1ccc(Cl)cc1 (configuration not stated),21% (inactive)
4,Cc1ccc(OCC(=O)Nc2nc(-c3ccccc3)cs2)c(C)c1,5% (inactive)
5,O=C(/C=C/c1ccc(-c2cc(Cl)cc(Cl)c2)o1)c1ccccc1,51% (active)
6,O=C(/C=C\Nc1ccccn1)c1ccc(Cl)cc1,9% (inactive)
7,COc1ccc(Cl)cc1S(=O)(=O)Oc1ccc(OCc2ccccc2)cc1,53% (active)
8,CCOc1ccc(NC(=O)/C(C#N)=C\c2ccc(O)c(OCC)c2)cc1,20% (inactive)
9,O=C(O)c1c[nH]c2ccc(Br)cc2c1=O,13% (inactive)
10,Cc1ccc2oc(-c3ccc(NC(=O)/C=C/c4ccccc4)cc3O)nc2c1,22% (inactive)
11,CCN(CC)CCOc1c(Cl)cc(C)cc1Cl,2% (inactive)
12,CC(C)(C)c1cc(C(=O)NCC(=O)OCC(=O)c2ccccc2)cc(C(C)(C)C)c1,18% (inactive)
13,Cc1cccc(/C=N/NC(=O)c2ccccc2)c1,0% (inactive)
14,Cc1ccc(/C=C2\C(=O)NC(=S)N(c3ccc(Cl)c(Cl)c3)C2=O)o1,11% (inactive)
15,Cc1ccc(C)n1-c1ccc(C(=O)O)c(O)c1,99% (active)
16,Cc1ccc(C(=O)Nc2ccc(F)cc2F)cc1[N+](=O)[O-],18% (inactive)
17,CCOC(=O)C1=C(C)N=c2s/c(=C\c3ccc(-c4ccc(Cl)cc4)o3)c(=O)n2C1c1ccc(OC)c(OC)c1 (configuration not stated),13% (inactive)
18,COc1ccc(C(=O)NC(=S)Nc2ccc3oc(-c4ccc(OC)c(Cl)c4)nc3c2)cc1,20% (inactive)
19,O=C(COc1ccccc1Cl)Nc1cccc(NC(=O)c2cccc(Cl)c2)c1,38% (inactive)
20,COc1ccc2c(c1)C1C=CCC1C(C(=O)O)N2 (configuration not stated),25% (inactive)
21,O=C(/C=C\c1ccccc1)Nc1cccc(-c2nc3ccccc3[nH]2)c1,21% (inactive)
22,COc1ccc(/C=C/C(=O)N2c3ccc(C)cc3-c3c(ssc3=S)C2(C)C)cc1OC,57% (active)
23,Cc1ccc2nc(-c3ccc(NC(=S)NC(=O)c4ccccc4)cc3)sc2c1,6% (inactive)
24,COc1ccc(-c2cc(C(F)(F)F)n3nc(C(=O)NC(C)C)c(Cl)c3n2)cc1OC,7% (inactive)
25,Cc1cc(C)cc(OCCOc2ccc([N+](=O)[O-])cc2/C=C2\SC(=S)NC2=O)c1,38% (inactive)

row,Structure (SMILES),inhibition
1,O=C(Nc1ccc2oc(-c3ccc(Cl)c(Cl)c3)nc2c1)c1ccc(F)cc1,60% (active)
2,COc1cccc(C(=O)Nc2ccc(-c3cnc(-c4ccc(NC(=O)c5cccc(OC)c5)cc4)nc3)cc2)c1,50% (active)
3,CCOC(=O)c1ccc(Nc2cc(-c3ccccc3)ncn2)cc1,18% (inactive)
4,Cc1ccc2nc(-c3ccc(NC(=S)NC(=O)c4ccc(C)c(C)c4)cc3)oc2c1,18% (inactive)
5,O=C(N/N=C/c1ccc(O)c(O)c1)c1ccc(Br)cc1,41% (inactive)
6,COc1ccc(/C=N/N(C)c2cc(C)nc(-c3ccccc3O)n2)cc1OC,18% (inactive)
7,C=CCNC(=O)Nc1ccc2nc3c4ccccc4c4ccccc4c3nc2c1,51% (active)
8,Cc1cc2nn(-c3ccccc3)nc2cc1NC(=O)/C=C/c1ccccc1,12% (inactive)
9,COc1ccc(OCC(=O)N/N=C\c2cc(O)c(O)c(Br)c2)c(Br)c1,64% (active)
10,CC(C)(C)c1ccc(S(=O)(=O)Nc2ccc(-c3ccc(NS(=O)(=O)c4ccc(C(C)(C)C)cc4)c(Cl)c3)cc2Cl)cc1,23% (inactive)
11,COc1ccc(-n2c(C)cc(/C=C(\C#N)C(=O)Nc3ccccc3)c2C)cc1,11% (inactive)
12,CC(=O)Nc1ccc(C(=O)Nc2ccc(-c3nc4ccccc4[nH]3)cc2)cc1,3% (inactive)
13,CCOC(=O)C1CCCN(C(=O)N2CCOCC2)C1 (configuration not stated),12% (inactive)
14,Cc1ccc(/C=C2\SC(=S)N(CCC(=O)Nc3cc(Cl)cc(Cl)c3)C2=O)cc1,14% (inactive)
15,O=C(/C=C/c1cc(Br)cs1)Nc1ccccc1,11% (inactive)
16,O=[N+]([O-])c1ccc(N/N=C/c2ccc(O)c(O)c2)cc1,57% (active)
17,Cc1nn(C)c(C)c1Sc1ccc(Br)cc1,37% (inactive)
18,O=C(NNc1ccc(F)cc1)C(O)(c1ccccc1)c1ccccc1,2% (inactive)
19,COC(=O)C1=C(C(=O)OC)SC2(S1)C(c1ccccc1)=CSC(C(=O)OC)=C2C(=O)OC,54% (active)
20,CCOc1cccc(N2C(=O)/C(=C/c3ccc(I)o3)C(=O)NC2=S)c1,39% (inactive)
21,O=C(N/N=C/c1ccc(Cl)cc1Cl)c1ccc(O)c(O)c1,57% (active)
22,Cc1ccc2cccc(OS(=O)(=O)c3cc(Cl)c(Cl)cc3Cl)c2n1,43% (inactive)
